# In the supplement of paper PMC6089552:
# Hit rate of the full screen: of about 3,200 compounds, about 300 (9.4%) showed activity. What follows is part of a selection rich in actives, with near analogues and random picks from the rest.
# System: A673/TR/shEF
# Test: cell viability (LOESS-normalised, relative to median of negative controls) (log2 ratio); higher = more viable cells (less compound effect), active = hit call of the paper (over 3 MAD below the median)
# Details: treatment time: 72 h
# Summary of the method: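 A673/TR/shEF Ewing sarcoma cells (1,500 per well, 384-well plates) were grown with or without doxycycline to induce EWS-FLI1 shRNA knockdown, starting 24 h before compounds. Library compounds at two or more concentrations, with DMSO controls, were added for three days. Cell viability was read by CellTiter-Glo luminescence on an Envision reader, then LOESS-corrected per plate, divided by the median of negative controls and log2-transformed. Hits were wells at least three median absolute deviations from the median of all screened wells.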
# [1] = 0.25 µM, library screen: screen1, EWS-FLI1 expression: high (no doxycycline)
# [2] = 0.25 µM, library screen: screen1, EWS-FLI1 expression: low (doxycycline-induced shRNA knockdown)
# [3] = 2.5 µM, library screen: screen1, EWS-FLI1 expression: high (no doxycycline)
# [4] = 2.5 µM, library screen: screen1, EWS-FLI1 expression: low (doxycycline-induced shRNA knockdown)
# [5] = 0.025 µM, library screen: screen2, EWS-FLI1 expression: high (no doxycycline)
# [6] = 0.025 µM, library screen: screen2, EWS-FLI1 expression: low (doxycycline-induced shRNA knockdown)
# [7] = 0.25 µM, library screen: screen2, EWS-FLI1 expression: high (no doxycycline)
# [8] = 0.25 µM, library screen: screen2, EWS-FLI1 expression: low (doxycycline-induced shRNA knockdown)
# [9] = 2.5 µM, library screen: screen2, EWS-FLI1 expression: high (no doxycycline)
# [10] = 2.5 µM, library screen: screen2, EWS-FLI1 expression: low (doxycycline-induced shRNA knockdown)
# [11] = 25 µM, library screen: screen2, EWS-FLI1 expression: high (no doxycycline)
# [12] = 25 µM, library screen: screen2, EWS-FLI1 expression: low (doxycycline-induced shRNA knockdown)
smiles,measurement,setting,value
CC1(C)C(=O)C=C[C@]2(C)C3CC[C@@]4(C)[C@H](c5ccoc5)C[C@H]5O[C@]54C3[C@H](O)CC12 (some centres undefined),cell viability (log2),[1],0.0404 (inactive)
same,cell viability (log2),[2],0.00309 (inactive)
same,cell viability (log2),[3],0.102 (inactive)
same,cell viability (log2),[4],0.0462 (inactive)
C[C@H]1C(=O)O[C@@H]2CCN3CC=C(COC(=O)[C@](C)(O)[C@]1(C)O)[C@H]23,cell viability (log2),[5],0.0665 (inactive)
same,cell viability (log2),[6],0.0541 (inactive)
same,cell viability (log2),[1],0.00981 (inactive)
same,cell viability (log2),[2],0.0549 (inactive)
same,cell viability (log2),[7],0.122 (inactive)
same,cell viability (log2),[8],0.0363 (inactive)
same,cell viability (log2),[3],0.0901 (inactive)
same,cell viability (log2),[4],0.111 (inactive)
same,cell viability (log2),[9],0.0833 (inactive)
same,cell viability (log2),[10],0.0416 (inactive)
same,cell viability (log2),[11],0.0406 (inactive)
same,cell viability (log2),[12],0.0625 (inactive)
COC(=O)[C@]1(C)CC[C@]2(C)CC[C@]3(C)C4=CC=C5C(=CC(=O)C(O)=C5C)[C@]4(C)CC[C@@]3(C)[C@@H]2C1,cell viability (log2),[1],-0.0347 (inactive)
same,cell viability (log2),[2],0.133 (inactive)
same,cell viability (log2),[3],-2.91 (active)
same,cell viability (log2),[4],-3.05 (active)
CC1=C(O)C(=O)C=C2C1=CC=C1[C@@]2(C)CC[C@@]2(C)[C@@H]3C[C@](C)(C(=O)O)CC[C@]3(C)CC[C@]12C,cell viability (log2),[5],0.14 (inactive)
same,cell viability (log2),[6],0.0632 (inactive)
same,cell viability (log2),[1],0.0936 (inactive)
same,cell viability (log2),[2],0.0786 (inactive)
same,cell viability (log2),[7],0.154 (inactive)
same,cell viability (log2),[8],0.0872 (inactive)
same,cell viability (log2),[3],-1.03 (active)
same,cell viability (log2),[4],0.0632 (inactive)
same,cell viability (log2),[9],-4.23 (active)
same,cell viability (log2),[10],-0.301 (active)
same,cell viability (log2),[11],-4.23 (active)
same,cell viability (log2),[12],-3.9 (active)
Cc1c(O)c(O)cc2c1CC=C1[C@@]2(C)CC[C@@]2(C)[C@@H]3C[C@](C)(C(=O)O)CC[C@]3(C)CC[C@]12C,cell viability (log2),[1],0.102 (inactive)
same,cell viability (log2),[2],0.0187 (inactive)
same,cell viability (log2),[3],0.0348 (inactive)
same,cell viability (log2),[4],0.22 (inactive)
COC(=O)[C@]1(C)CC[C@]2(C)CC[C@]3(C)C4=CCc5c(cc(O)c(O)c5C)[C@]4(C)CC[C@@]3(C)[C@@H]2C1,cell viability (log2),[1],0.0264 (inactive)
same,cell viability (log2),[2],0.158 (inactive)
same,cell viability (log2),[3],-1.44 (active)
same,cell viability (log2),[4],-0.357 (active)
NCC(CC(=O)O)c1ccc(Cl)cc1 (centres undefined),cell viability (log2),[1],0.0966 (inactive)
same,cell viability (log2),[2],0.12 (inactive)
same,cell viability (log2),[7],0.221 (inactive)
same,cell viability (log2),[8],0.138 (inactive)
same,cell viability (log2),[3],0.123 (inactive)
same,cell viability (log2),[4],0.15 (inactive)
same,cell viability (log2),[9],0.124 (inactive)
same,cell viability (log2),[10],0.0836 (inactive)
CCC(N)C(O)c1ccc(O)c(O)c1 (centres undefined),cell viability (log2),[1],0.161 (inactive)
same,cell viability (log2),[2],0.0223 (inactive)
same,cell viability (log2),[3],0.0883 (inactive)
same,cell viability (log2),[4],0.0282 (inactive)
C[C@]12CC[C@H](O)CC1=CC[C@@H]1[C@@H]2CC[C@]2(C)C(=O)CC[C@@H]12,cell viability (log2),"0.103 µM, library screen: screen3, EWS-FLI1 expression: high (no doxycycline)",-0.0409 (inactive)
same,cell viability (log2),"0.103 µM, library screen: screen3, EWS-FLI1 expression: low (doxycycline-induced shRNA knockdown)",0.0562 (inactive)
same,cell viability (log2),[1],0.164 (inactive)
same,cell viability (log2),[2],0.131 (inactive)
same,cell viability (log2),[7],0.133 (inactive)
same,cell viability (log2),[8],0.0866 (inactive)
same,cell viability (log2),"0.308 µM, library screen: screen3, EWS-FLI1 expression: high (no doxycycline)",0.0564 (inactive)
same,cell viability (log2),"0.308 µM, library screen: screen3, EWS-FLI1 expression: low (doxycycline-induced shRNA knockdown)",0.076 (inactive)
same,cell viability (log2),"0.926 µM, library screen: screen3, EWS-FLI1 expression: high (no doxycycline)",-0.013 (inactive)
same,cell viability (log2),"0.926 µM, library screen: screen3, EWS-FLI1 expression: low (doxycycline-induced shRNA knockdown)",0.0349 (inactive)
same,cell viability (log2),[3],0.137 (inactive)
same,cell viability (log2),[4],0.104 (inactive)
same,cell viability (log2),[9],0.173 (inactive)
same,cell viability (log2),[10],0.152 (inactive)
same,cell viability (log2),"2.8 µM, library screen: screen3, EWS-FLI1 expression: high (no doxycycline)",0.0481 (inactive)
same,cell viability (log2),"2.8 µM, library screen: screen3, EWS-FLI1 expression: low (doxycycline-induced shRNA knockdown)",0.0405 (inactive)
same,cell viability (log2),"8.3 µM, library screen: screen3, EWS-FLI1 expression: high (no doxycycline)",0.0125 (inactive)
same,cell viability (log2),"8.3 µM, library screen: screen3, EWS-FLI1 expression: low (doxycycline-induced shRNA knockdown)",0.0569 (inactive)
same,cell viability (log2),"25 µM, library screen: screen3, EWS-FLI1 expression: high (no doxycycline)",-0.0287 (inactive)
same,cell viability (log2),"25 µM, library screen: screen3, EWS-FLI1 expression: low (doxycycline-induced shRNA knockdown)",-0.0258 (inactive)
CCC(C)C(=O)O[C@@H]1C[C@@]2(C)[C@H](c3ccoc3)OC(=O)CC23OC2(C)OC14C1(C)[C@@H](CC(=O)OC)C5(C)CC1(O)C(O)([C@@H](OC(C)=O)C43O2)[C@H]5OC(=O)C1(C)OC1C (some centres undefined),cell viability (log2),[1],0.0892 (inactive)
same,cell viability (log2),[2],0.0664 (inactive)
same,cell viability (log2),[3],0.0941 (inactive)
same,cell viability (log2),[4],0.178 (inactive)
O=C(O)COc1cc(Cl)c(Cl)cc1Cl,cell viability (log2),[1],0.0712 (inactive)
same,cell viability (log2),[2],0.0603 (inactive)
same,cell viability (log2),[3],0.0828 (inactive)
same,cell viability (log2),[4],0.0118 (inactive)
c1ccc2c3c([nH]c2c1)CNCC3,cell viability (log2),[1],0.101 (inactive)
same,cell viability (log2),[2],0.0693 (inactive)
same,cell viability (log2),[3],0.2 (inactive)
same,cell viability (log2),[4],0.0982 (inactive)
FC(F)(F)c1cccc(N2CCNCC2)c1,cell viability (log2),[1],0.112 (inactive)
same,cell viability (log2),[2],0.0689 (inactive)
same,cell viability (log2),[3],0.176 (inactive)
same,cell viability (log2),[4],0.0985 (inactive)
CN1C2CCC1CC(OC(c1ccccc1)c1ccc(Cl)cc1)C2 (centres undefined),cell viability (log2),[7],0.142 (inactive)
same,cell viability (log2),[8],0.124 (inactive)
same,cell viability (log2),[9],0.232 (inactive)
same,cell viability (log2),[10],0.111 (inactive)
CC(C)CC(NC(=O)C(Cc1ccccc1)NC(=O)CNC(=O)CNC(=O)C(N)Cc1ccc(O)cc1)C(=O)O (centres undefined),cell viability (log2),[1],0.0697 (inactive)
same,cell viability (log2),[2],0.0904 (inactive)
same,cell viability (log2),[3],0.0902 (inactive)
same,cell viability (log2),[4],0.179 (inactive)
Cc1c2ccncc2c(C)c2c1[nH]c1ccccc12,cell viability (log2),[7],0.0843 (inactive)
same,cell viability (log2),[8],0.00884 (inactive)
same,cell viability (log2),[9],-0.136 (active)
same,cell viability (log2),[10],-0.00745 (inactive)
c1ccc2c(c1)[nH]c1cnccc12,cell viability (log2),[1],0.0149 (inactive)
same,cell viability (log2),[2],-0.0111 (inactive)
same,cell viability (log2),[3],0.101 (inactive)
same,cell viability (log2),[4],0.0791 (inactive)
Cc1nccc2c1[nH]c1ccccc12,cell viability (log2),[1],0.0742 (inactive)
same,cell viability (log2),[2],0.0176 (inactive)
same,cell viability (log2),[7],0.227 (inactive)
same,cell viability (log2),[8],0.0311 (inactive)
same,cell viability (log2),[3],0.126 (inactive)
same,cell viability (log2),[4],0.136 (inactive)
same,cell viability (log2),[9],0.107 (inactive)
same,cell viability (log2),[10],0.0839 (inactive)
Cc1ccccc1O,cell viability (log2),[1],0.162 (inactive)
same,cell viability (log2),[2],0.0964 (inactive)
same,cell viability (log2),[3],0.189 (inactive)
same,cell viability (log2),[4],0.175 (inactive)
COC(C)(C)CCCC(C)C/C=C/C(C)=C/C(=O)OC(C)C (centres undefined),cell viability (log2),[1],-0.00169 (inactive)
same,cell viability (log2),[2],0.0238 (inactive)
same,cell viability (log2),[3],0.116 (inactive)
same,cell viability (log2),[4],0.0204 (inactive)
c1ccc2nc(N3CCNCC3)ccc2c1,cell viability (log2),[1],0.0719 (inactive)
same,cell viability (log2),[2],0.0592 (inactive)
same,cell viability (log2),[7],0.196 (inactive)
same,cell viability (log2),[8],0.0365 (inactive)
same,cell viability (log2),[3],0.0383 (inactive)
same,cell viability (log2),[4],0.12 (inactive)
same,cell viability (log2),[9],0.14 (inactive)
same,cell viability (log2),[10],0.00635 (inactive)
c1ccc2c(N3CCNCC3)cccc2c1,cell viability (log2),[7],0.144 (inactive)
same,cell viability (log2),[8],-0.113 (inactive)
same,cell viability (log2),[9],-0.803 (active)
same,cell viability (log2),[10],-0.746 (active)
COc1ccccc1N1CCNCC1,cell viability (log2),[1],0.0547 (inactive)
same,cell viability (log2),[2],0.0205 (inactive)
same,cell viability (log2),[7],0.228 (inactive)
same,cell viability (log2),[8],0.0463 (inactive)
same,cell viability (log2),[3],0.105 (inactive)
same,cell viability (log2),[4],0.112 (inactive)
same,cell viability (log2),[9],0.201 (inactive)
same,cell viability (log2),[10],0.0929 (inactive)
C[C@]12Cc3cn4c(nc3C=C1CCC1C2CC[C@@]2(C)[C@H]1CC[C@@]2(O)C#N)nc1ccccc14 (some centres undefined),cell viability (log2),[7],0.119 (inactive)
same,cell viability (log2),[8],0.112 (inactive)
same,cell viability (log2),[9],0.295 (inactive)
same,cell viability (log2),[10],0.0843 (inactive)
